Tg IFNy HTS = blocks Toxoplasma gondii growth in the presence of IFN-gamma; AID 1259416; activity change, negative = inhibition, % (concentration not given with the values); Toxoplasma gondii growth in IFN-gamma-treated host cells; active compounds read low; hit rate 3.8% among 69,000; in the data active = activity change below about -70%, passing the limit was not always enough;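 note: host cells are HeLa cells infected with Toxoplasma gondii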
Numbers without * were called inactive; i = inactive. This excerpt belongs to a sample that is enriched for hits.

SMILES	Tg IFNy HTS
CCN1c2cc(C)ccc2-n2cccc2C12CCN(S(=O)(=O)c1ccc3c(c1)oc(=O)n3C)CC2	61
COc1ccc(C(=O)NCCc2sc(-c3ccc(Cl)cc3)nc2C)c(OC)c1	-70
Cc1c(CN(C)c2cc(N3CCCCC3)ncn2)cnn1C	23
Cc1cc(C)n(Cc2nc(-c3ccc(NC(=O)c4cccc(N(C)C)c4)cc3)oc2C)n1	-56
O=C(NC1CC1)c1cc2n(n1)CCCN(C(=O)Cc1c[nH]c3ccccc13)C2	-30
COc1ccc(Cl)cc1NC(=O)NCC(c1cccnc1)c1cn(C)c2ccccc12 (stereo not drawn)	146
Cc1nc(N(C)C(=O)Cc2ccc(-c3ccccn3)cc2)sc1S(N)(=O)=O	20
Cc1cc(C2CCCN2C(=O)Cn2nc(C(F)(F)F)cc2C)no1 (stereo not drawn)	3
CC1CCCCN1C(=O)c1ccn(-c2ccc3ccc(-c4ccncc4)cn23)n1 (stereo not drawn)	-1
Nc1ccc(N)c(C(=O)O)c1	-18
CC(C)OC(=O)OCOP(=O)(CO[C@H](C)Cn1cnc2c(N)ncnc21)OCOC(=O)OC(C)C	-78*
O=C(Sc1ccc(Cl)cc1)c1cnn(-c2ccc(Cl)cc2)c1C(F)(F)F	-95*
Cc1ccc(C2(CNC(=O)c3cnn4cc(CCO)cnc34)CCOCC2)cc1	12
OC(CNCc1ccccc1)Cn1c2ccc(Cl)cc2c2cc(Cl)ccc21 (stereo not drawn)	-91*
CC(=O)c1ccccc1-c1ccccc1C(=O)NC(C)C	-45
CNC(=O)CN1CCO[C@H]2CN(C(=O)COC)C[C@@H]21	177
COc1ccccc1Nc1nc(-c2nnc(-c3cccc(C)c3)o2)nc2ccccc12	-86*
Cc1cnccc1NCCn1ccnc1C1CCOC1 (stereo not drawn)	0
CCC(=O)Nc1cccc(Oc2nc(Nc3ccc(N4CCN(C)CC4)cc3OC)ncc2Cl)c1	-19
CC(C)N(CCc1ccccc1)C(=O)C1CCOC1 (stereo not drawn)	-10
COc1ccc2c(c1)c1c(n2Cc2ccccc2)CCCC1	19
COc1cccc(N2CC3(CCN(c4ccncn4)C3)CC2=O)c1 (stereo not drawn)	43
Cc1ccc(C(=O)Nc2ccc(-n3nc(C(F)(F)F)cc3-c3cccs3)cc2)cc1	69
O=C(NCc1ccco1)c1c(O)c2cccnc2n(-c2cccc(F)c2)c1=O	183
Cc1n[nH]c(C)c1CCNC(=O)C1CNCCO1 (stereo not drawn)	23
SMILES	Tg IFNy HTS
COC(=O)c1sccc1S(=O)(=O)N[C@@H]1CC[C@@H](N)C1	-47
CCO[C@@H]1CC[C@@H]2[C@H]1OCCN2C(=O)C1=CCCCC1	16
C[C@@H]1CN([C@H](C)CO)C(=O)CCCn2nncc2CO[C@H]1CN(C)CC1CCCCC1	-99*
NS(=O)(=O)c1ccc(NC(=O)c2ccc(-c3cc(Cl)ccc3Cl)o2)cc1	-100*
Cc1ccc(C(N)=O)c(N2CC[C@@H](c3ccc4c(c3)OCO4)[C@H](O)C2)n1	-2
Cc1csc2c(N3CCC(O)(CO)CC3)ncnc12	2
CCN1C(=O)CO[C@@H]2CN(C(=O)CCc3ccccc3)C[C@@H]21	-1
N#C/C(=C\c1ccc(O)c(O)c1)C(=O)NC1CCC(CC2CCC(NC(=O)/C(C#N)=C/c3ccc(O)c(O)c3)CC2)CC1 (stereo not drawn)	-80*
COc1ccccc1CNC(=O)Cn1c(=O)cc(-c2nc(C(C)C)no2)c2ccccc21	-27
COc1cccc(C(=O)Nc2ccc(-c3nc(Cn4cc(C)cn4)c(C)o3)cc2)c1	-93*
Cc1onc(-c2c(Cl)cccc2Cl)c1C(=O)N(C(C)C)C(C)C	38
Cc1cnc(CCNC(=O)CC2CCN(C(=O)C3(c4ccccc4)CCCC3)CC2)s1	0
CCOc1ccc2nc(SCc3ccc4c(c3)OCO4)sc2c1	12
C[C@H](CO)N1C[C@H](C)[C@@H](CN(C)Cc2ccc(F)cc2)Oc2cc(C#CC(C)(C)O)ccc2S1(=O)=O	-95*
Cc1ccccc1CNC1=NCCNC12CCN(S(=O)(=O)c1ccc(CC(C)C)cc1)CC2	-30
Cn1c(=O)c2c(-c3ccc(F)cc3)cc(-c3cccc(F)c3)nc2n(C)c1=O	-10
O=C(NCc1ccccc1)Nc1ccc(-c2nc(-c3cccc(Br)c3)co2)cc1	-30
CCOC(=O)c1nc(N2CCOCC2)c2ccccc2n1	93
C=CCN(c1ccccc1)c1nc(C(=O)OCC)nc2ccccc12	-27
Cc1cc(Oc2ccc(NC(=O)Nc3ccc(F)cc3)cc2)cc(C2CCNCC2)n1	-68
C=C[C@H]1CN2CC[C@H]1C[C@H]2[C@H](O)c1ccnc2ccc(OC)cc12	-85*
O=C1CCC2(CCCO2)CCN1Cc1nc2ccccc2s1 (stereo not drawn)	-3
O=C(/C=C/c1ccccc1)/C=C/c1ccccc1	-98*
COc1ccc(C(=O)c2ccc(C)cc2)c(O)c1	98
Cc1n[nH]c(C)c1C(NC(=O)c1ccc(N(C)C)cc1)C(=O)O (stereo not drawn)	-37
SMILES	Tg IFNy HTS
O=C(Nc1ccc2c(c1)OCCO2)c1ccc2nsnc2c1	i
CCn1c(=O)c(C(=O)Nc2ccccc2OC)c(O)c2ccccc21	70
CC(C)(C)c1ccc(C(=O)N2CCCn3c2nc2ccccc2c3=O)cc1	-40
O=C(c1n[nH]c2c1CCCC2)N1CCOC2(CNCCOC2)C1 (stereo not drawn)	2
CCc1ccccc1S(=O)(=O)N1CCc2nc(-c3ccc(OC)cc3)sc2C1	-92*
O=S(=O)(c1ccc(F)cc1)N1CCCc2ccccc21	-12
COc1cc(-c2ncn(/C=C\C(=O)OC(C)C)n2)cc(C(F)(F)F)c1	-85*
CS(=O)(=O)c1ccc(C(=O)Nc2ccccc2)cc1	49
COc1cccc(C#Cc2ccc3c(c2)O[C@H](CN(C)C(=O)CN2CCOCC2)[C@@H](C)CN([C@H](C)CO)S3(=O)=O)c1	-6
CCn1c(-c2cc(NC(=O)c3ccncc3)n[nH]2)cc2c(OC)cccc21	-103*
CCCS(=O)(=O)N1CCC2C1CCC(=O)N2CCN1CCCC1 (stereo not drawn)	-1
CN(C)c1ccc(/C=C/CN2CCC3(CC2)C(=O)N(Cc2ccccc2)C(=O)N3C)cc1	25
CN(Cc1cc(-c2cccs2)n[nH]1)C(=O)c1cc2n(n1)CCCNC2	8
CNC(=O)c1ccc(-c2nc(CN3CCN(C(=O)Nc4ccc5c(c4)OCO5)CC3)c(C)o2)cc1	140
COc1cc(Br)c(CCC#N)cc1OC	85
CC(=O)N1CCC2(CC1)NCCn1c(-c3ccnn3C)cnc12	-4
CC(C)CC(=O)Nc1ccc(-c2nc(-c3ccccc3)co2)cc1	204
O=C(NCC1Cn2nnc(-c3cccc(F)c3)c2CO1)[C@H]1CCCO1 (stereo partly drawn)	-27
Cc1csc(-c2ccc(Oc3ccc(Cl)cc3)nc2)n1	24
Cc1nc2ccccn2c1-c1ccnn1C(=O)c1ccno1	-6
COc1ccc(-c2nc(N3CCCC(C)C3)c3ccccc3n2)cc1 (stereo not drawn)	-67
CCc1cccc(NC(=O)Cn2ncc3c(N4CCN(c5ccccn5)CC4)ncnc32)c1	-62
Cc1ccc(-c2ccccc2-c2ccccc2)nn1	-18
Cc1nc(COCC2CN(CCN(C)C)Cc3ncn(C)c32)cs1 (stereo not drawn)	-1
COc1ccc(C(=O)CC(=O)O)c2c1C=CC(C)(C)O2	10

Compound activity: PubChem, Broad Institute
